From publication PMC7862700, “An all-to-all approach to the identification of sequence-specific readers for epigenetic DNA modifications on cytosine”

Experiments:
Test in all cases: DAPPL (digital affinity profiling via proximity ligation, sequencing); 10 mM Tris-HCl pH 7.5, 50 mM NaCl, 1 mM DTT, 4% glycerol, room temperature, 30 min; GST-TFs on glutathione beads, 16-mer random dsDNA library, 0.1% formaldehyde crosslink after washing; high values mean tight binding
[1] = target: T1, FEV (Homo sapiens, UniProt Q99581 1-238); settings: protein: recombinant; tags: N-terminal GST; dsDNA, one strand shown
T1 sequence: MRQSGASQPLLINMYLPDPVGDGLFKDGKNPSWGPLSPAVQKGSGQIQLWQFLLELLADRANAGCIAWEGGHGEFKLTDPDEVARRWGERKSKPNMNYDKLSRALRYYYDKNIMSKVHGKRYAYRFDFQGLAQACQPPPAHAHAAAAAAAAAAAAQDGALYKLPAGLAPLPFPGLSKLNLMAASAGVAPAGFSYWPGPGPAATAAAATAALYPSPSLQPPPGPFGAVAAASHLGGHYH
Summary of the method: (§1)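 Binding signal is each hexamer's read frequency for a factor divided by its frequency in the tag-only sample. The factors were GST-fused human transcription factors from yeast, captured on glutathione beads, DNA-barcoded and pooled with that sample. Pools were incubated with 200 nmole of a random double-stranded 16-mer DNA library in Tris/NaCl/DTT/glycerol buffer at room temperature for 30 min, then washed, crosslinked with 0.1% formaldehyde, proximity-ligated with BsaI/T4 ligase (1 h, 37 °C), PCR-amplified and sequenced on an Illumina NextSeq500.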

[2] = target: ETV5 (Homo sapiens, UniProt P41161 1-510); settings: protein: recombinant; tags: N-terminal GST; dsDNA, one strand shown
Chain of ETV5 (P41161 whole entry): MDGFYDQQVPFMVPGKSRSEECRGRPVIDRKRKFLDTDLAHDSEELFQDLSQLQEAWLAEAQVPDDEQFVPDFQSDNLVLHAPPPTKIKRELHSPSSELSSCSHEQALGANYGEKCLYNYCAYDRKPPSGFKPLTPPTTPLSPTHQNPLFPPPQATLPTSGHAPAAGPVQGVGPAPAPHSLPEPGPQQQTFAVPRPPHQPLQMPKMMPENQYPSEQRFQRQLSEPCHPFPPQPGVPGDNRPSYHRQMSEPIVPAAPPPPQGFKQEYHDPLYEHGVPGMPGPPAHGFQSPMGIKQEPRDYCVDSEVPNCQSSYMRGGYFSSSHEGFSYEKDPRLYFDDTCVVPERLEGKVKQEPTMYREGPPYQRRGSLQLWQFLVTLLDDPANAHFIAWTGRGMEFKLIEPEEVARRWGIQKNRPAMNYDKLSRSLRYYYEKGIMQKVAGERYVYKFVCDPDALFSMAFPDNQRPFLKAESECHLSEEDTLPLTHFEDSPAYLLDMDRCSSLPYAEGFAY
Summary of the method: as §1

[3] = target: HSF1 (Homo sapiens, UniProt Q00613 1-529); settings: protein: recombinant; tags: N-terminal GST; chain copies: 3; dsDNA, one strand shown
Chain of HSF1 (Q00613 whole entry): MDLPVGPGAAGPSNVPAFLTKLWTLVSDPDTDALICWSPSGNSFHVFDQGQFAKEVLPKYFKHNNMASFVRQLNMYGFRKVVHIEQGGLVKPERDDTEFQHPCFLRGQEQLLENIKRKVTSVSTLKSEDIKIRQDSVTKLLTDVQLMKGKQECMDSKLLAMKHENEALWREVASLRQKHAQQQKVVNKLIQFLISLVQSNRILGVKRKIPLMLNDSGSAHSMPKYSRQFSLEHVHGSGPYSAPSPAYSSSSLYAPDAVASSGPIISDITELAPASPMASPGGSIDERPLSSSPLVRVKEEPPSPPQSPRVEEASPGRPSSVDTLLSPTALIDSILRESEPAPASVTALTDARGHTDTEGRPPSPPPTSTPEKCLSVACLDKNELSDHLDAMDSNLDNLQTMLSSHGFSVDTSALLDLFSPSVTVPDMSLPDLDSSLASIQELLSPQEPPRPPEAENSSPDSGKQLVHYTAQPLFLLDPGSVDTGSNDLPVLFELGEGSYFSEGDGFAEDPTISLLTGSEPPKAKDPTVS
Summary of the method: as §1

[4] = target: T2, SPIC (Homo sapiens, UniProt Q8N5J4 1-248); settings: protein: recombinant; tags: N-terminal GST; dsDNA, one strand shown
T2 sequence: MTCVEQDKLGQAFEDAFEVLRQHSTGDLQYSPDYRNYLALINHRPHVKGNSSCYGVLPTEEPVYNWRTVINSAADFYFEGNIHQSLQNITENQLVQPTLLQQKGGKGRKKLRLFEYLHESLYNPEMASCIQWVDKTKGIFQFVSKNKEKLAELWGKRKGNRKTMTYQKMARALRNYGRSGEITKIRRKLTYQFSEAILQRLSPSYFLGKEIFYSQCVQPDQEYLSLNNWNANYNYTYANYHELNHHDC
Summary of the method: as §1

[5] = target: ELF4 (Homo sapiens, UniProt Q99607 1-663); settings: protein: recombinant; tags: N-terminal GST; dsDNA, one strand shown
Chain of ELF4 (Q99607 whole entry): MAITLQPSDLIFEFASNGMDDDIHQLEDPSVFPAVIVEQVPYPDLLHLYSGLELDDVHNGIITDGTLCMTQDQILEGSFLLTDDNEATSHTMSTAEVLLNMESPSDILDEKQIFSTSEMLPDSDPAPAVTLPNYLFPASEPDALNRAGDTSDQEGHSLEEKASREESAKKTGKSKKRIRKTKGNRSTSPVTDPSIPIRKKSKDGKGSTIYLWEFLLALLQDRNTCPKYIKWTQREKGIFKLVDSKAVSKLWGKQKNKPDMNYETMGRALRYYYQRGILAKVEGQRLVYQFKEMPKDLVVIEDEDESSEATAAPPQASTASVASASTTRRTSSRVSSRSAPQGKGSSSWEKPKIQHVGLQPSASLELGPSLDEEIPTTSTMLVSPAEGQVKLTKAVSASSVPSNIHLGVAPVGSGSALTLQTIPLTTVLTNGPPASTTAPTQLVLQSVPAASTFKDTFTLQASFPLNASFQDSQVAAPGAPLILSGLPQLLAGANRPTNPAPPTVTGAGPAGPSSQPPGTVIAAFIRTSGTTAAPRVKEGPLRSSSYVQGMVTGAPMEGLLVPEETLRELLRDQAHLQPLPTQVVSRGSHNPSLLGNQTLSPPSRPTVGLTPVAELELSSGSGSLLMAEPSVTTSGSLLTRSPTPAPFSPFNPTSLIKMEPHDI
Summary of the method: as §1

[6] = target: T3, ELK4 (Homo sapiens, UniProt P28324-2 1-405); settings: protein: recombinant; tags: N-terminal GST; dsDNA, one strand shown
T3 sequence: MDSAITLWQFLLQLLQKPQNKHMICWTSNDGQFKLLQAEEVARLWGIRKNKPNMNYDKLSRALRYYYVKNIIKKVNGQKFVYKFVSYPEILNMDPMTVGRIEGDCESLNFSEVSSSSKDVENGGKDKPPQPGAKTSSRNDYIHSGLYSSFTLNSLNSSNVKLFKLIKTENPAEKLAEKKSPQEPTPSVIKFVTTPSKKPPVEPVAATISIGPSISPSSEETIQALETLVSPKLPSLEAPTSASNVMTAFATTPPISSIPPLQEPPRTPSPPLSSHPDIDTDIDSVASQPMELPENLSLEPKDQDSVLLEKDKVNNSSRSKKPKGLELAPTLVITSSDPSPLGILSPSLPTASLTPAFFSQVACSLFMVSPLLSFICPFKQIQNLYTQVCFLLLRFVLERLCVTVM
Summary of the method: as §1

[7] = target: T4, ETV2 (Homo sapiens, UniProt O00321 1-342); settings: protein: recombinant; tags: N-terminal GST; dsDNA, one strand shown
T4 sequence: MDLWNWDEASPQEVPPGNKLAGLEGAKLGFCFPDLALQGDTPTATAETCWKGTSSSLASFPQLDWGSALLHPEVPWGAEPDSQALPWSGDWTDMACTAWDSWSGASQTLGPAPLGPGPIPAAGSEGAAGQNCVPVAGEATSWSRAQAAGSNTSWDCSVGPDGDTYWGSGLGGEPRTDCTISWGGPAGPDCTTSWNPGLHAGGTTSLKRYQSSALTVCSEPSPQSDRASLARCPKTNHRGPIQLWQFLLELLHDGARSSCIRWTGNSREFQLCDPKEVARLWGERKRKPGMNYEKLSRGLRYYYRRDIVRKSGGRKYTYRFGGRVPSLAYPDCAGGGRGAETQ
Summary of the method: as §1

[8] = target: T5, ELF3 (Homo sapiens, UniProt P78545 1-371); settings: protein: recombinant; tags: N-terminal GST; dsDNA, one strand shown
T5 sequence: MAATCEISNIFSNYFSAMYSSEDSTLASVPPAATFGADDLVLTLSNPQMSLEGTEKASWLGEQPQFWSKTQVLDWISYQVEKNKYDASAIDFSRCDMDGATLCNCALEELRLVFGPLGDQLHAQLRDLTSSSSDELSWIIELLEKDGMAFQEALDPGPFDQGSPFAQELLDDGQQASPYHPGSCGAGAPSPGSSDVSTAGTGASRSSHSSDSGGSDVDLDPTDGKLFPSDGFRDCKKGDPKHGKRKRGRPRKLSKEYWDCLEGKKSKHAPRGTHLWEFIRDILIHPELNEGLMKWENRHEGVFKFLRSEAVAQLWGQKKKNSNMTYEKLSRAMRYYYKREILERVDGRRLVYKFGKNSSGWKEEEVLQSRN
Summary of the method: as §1

[9] = target: CRX (Homo sapiens, UniProt O43186 1-299); settings: protein: recombinant; tags: N-terminal GST; dsDNA, one strand shown
Chain of CRX (O43186 whole entry): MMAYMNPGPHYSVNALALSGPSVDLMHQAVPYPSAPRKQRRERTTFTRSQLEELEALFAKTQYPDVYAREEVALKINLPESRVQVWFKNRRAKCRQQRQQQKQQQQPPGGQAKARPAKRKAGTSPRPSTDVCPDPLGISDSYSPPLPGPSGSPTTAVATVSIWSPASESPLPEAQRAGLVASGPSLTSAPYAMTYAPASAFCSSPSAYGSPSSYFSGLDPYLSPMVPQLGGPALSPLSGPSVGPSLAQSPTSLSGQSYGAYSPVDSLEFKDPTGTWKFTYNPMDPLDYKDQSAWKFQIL
Summary of the method: as §1

[10] = target: ETV1 (Homo sapiens, UniProt P50549 1-477); settings: protein: recombinant; tags: N-terminal GST; dsDNA, one strand shown
Chain of ETV1 (P50549 whole entry): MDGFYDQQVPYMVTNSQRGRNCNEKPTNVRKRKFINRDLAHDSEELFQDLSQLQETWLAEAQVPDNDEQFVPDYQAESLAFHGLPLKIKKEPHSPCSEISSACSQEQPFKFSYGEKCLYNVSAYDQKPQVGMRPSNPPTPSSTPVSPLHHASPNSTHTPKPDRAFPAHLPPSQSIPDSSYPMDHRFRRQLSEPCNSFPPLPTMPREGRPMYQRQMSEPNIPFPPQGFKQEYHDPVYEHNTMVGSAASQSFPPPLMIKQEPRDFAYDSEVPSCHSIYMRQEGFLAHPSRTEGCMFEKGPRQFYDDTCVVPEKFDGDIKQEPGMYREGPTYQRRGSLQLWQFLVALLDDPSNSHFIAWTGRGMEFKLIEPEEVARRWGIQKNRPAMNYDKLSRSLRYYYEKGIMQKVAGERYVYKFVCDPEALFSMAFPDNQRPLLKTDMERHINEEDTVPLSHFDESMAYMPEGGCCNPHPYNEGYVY
Summary of the method: as §1

[11] = target: T6, ERF (Homo sapiens, UniProt P50548 1-548); settings: protein: recombinant; tags: N-terminal GST; dsDNA, one strand shown
T6 sequence: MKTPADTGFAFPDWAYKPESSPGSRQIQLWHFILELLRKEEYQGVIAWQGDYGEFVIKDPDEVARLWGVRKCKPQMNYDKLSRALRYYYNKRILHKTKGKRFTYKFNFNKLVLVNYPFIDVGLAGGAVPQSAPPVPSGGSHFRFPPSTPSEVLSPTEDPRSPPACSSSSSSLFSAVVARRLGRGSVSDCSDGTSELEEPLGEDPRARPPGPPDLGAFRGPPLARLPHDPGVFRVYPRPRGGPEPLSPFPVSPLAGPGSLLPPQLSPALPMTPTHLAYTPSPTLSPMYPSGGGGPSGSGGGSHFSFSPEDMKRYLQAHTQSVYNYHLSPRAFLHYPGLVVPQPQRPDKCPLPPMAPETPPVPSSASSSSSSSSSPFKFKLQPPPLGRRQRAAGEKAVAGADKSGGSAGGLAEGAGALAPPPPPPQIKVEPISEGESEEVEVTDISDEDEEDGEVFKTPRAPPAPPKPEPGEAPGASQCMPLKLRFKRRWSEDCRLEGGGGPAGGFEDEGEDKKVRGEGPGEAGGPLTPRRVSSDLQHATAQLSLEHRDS
Summary of the method: as §1

[12] = target: T7, ETV3L (Homo sapiens, UniProt Q6ZN32 1-361); settings: protein: recombinant; tags: N-terminal GST; dsDNA, one strand shown
T7 sequence: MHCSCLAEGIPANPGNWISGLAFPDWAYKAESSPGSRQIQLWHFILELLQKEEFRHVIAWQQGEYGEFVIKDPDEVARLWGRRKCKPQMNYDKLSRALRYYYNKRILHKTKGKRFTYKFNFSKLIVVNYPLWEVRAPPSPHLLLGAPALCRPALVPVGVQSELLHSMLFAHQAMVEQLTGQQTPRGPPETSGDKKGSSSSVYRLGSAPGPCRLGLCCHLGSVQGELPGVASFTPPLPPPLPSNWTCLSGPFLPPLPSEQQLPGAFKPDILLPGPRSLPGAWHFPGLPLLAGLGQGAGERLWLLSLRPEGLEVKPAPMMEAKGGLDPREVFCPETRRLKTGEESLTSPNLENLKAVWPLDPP
Summary of the method: as §1

[13] = target: T8, ETS2 (Homo sapiens, UniProt P15036 1-469); settings: protein: recombinant; tags: N-terminal GST; dsDNA, one strand shown
T8 sequence: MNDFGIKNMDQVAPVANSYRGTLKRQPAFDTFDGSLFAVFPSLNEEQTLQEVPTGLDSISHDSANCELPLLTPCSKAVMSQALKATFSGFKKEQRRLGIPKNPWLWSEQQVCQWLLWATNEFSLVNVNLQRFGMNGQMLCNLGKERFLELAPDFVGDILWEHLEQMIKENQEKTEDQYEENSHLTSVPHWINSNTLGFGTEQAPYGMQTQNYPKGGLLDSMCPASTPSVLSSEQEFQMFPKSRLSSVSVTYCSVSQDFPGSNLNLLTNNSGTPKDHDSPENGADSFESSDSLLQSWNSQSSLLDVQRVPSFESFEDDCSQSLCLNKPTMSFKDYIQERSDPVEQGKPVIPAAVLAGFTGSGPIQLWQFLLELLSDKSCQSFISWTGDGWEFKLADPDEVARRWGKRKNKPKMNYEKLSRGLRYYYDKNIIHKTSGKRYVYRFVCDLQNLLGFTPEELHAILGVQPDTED
Summary of the method: as §1

[14] = target: T9, SPDEF (Homo sapiens, UniProt O95238 1-335); settings: protein: recombinant; tags: N-terminal GST; dsDNA, one strand shown
T9 sequence: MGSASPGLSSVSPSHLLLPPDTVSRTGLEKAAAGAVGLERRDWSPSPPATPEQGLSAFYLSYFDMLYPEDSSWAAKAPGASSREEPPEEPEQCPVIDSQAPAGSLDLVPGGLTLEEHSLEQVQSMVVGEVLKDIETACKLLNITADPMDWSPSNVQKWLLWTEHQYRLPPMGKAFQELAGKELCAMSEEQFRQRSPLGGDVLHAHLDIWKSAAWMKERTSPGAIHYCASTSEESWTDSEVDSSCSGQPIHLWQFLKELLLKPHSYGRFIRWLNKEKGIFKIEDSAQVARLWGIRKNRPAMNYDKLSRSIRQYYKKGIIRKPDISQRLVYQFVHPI
Summary of the method: as §1

[15] = target: T10, ETV7 (Homo sapiens, UniProt Q9Y603 1-341); settings: protein: recombinant; tags: N-terminal GST; dsDNA, one strand shown
T10 sequence: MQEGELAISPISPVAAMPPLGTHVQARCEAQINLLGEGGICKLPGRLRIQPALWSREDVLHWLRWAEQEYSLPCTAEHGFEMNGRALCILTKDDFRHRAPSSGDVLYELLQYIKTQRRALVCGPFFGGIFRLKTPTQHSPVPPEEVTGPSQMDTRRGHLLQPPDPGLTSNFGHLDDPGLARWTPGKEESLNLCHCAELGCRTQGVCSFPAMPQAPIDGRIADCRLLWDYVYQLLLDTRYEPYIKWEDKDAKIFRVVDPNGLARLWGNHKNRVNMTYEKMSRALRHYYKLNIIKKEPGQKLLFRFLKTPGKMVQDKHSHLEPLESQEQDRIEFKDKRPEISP
Summary of the method: as §1

[16] = target: T11, ELF5 (Homo sapiens, UniProt Q9UKW6-2 1-255); settings: protein: recombinant; tags: N-terminal GST; dsDNA, one strand shown
T11 sequence: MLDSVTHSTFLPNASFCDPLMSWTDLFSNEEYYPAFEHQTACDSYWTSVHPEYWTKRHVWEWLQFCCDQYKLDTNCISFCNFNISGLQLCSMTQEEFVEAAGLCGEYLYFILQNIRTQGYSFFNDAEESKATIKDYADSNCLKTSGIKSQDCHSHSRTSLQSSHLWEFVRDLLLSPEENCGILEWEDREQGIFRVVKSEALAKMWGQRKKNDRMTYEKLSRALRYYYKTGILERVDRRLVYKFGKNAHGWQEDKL
Summary of the method: as §1

[17] = target: T12, ETV3 (Homo sapiens, UniProt P41162-2 1-143); settings: protein: recombinant; tags: N-terminal GST; dsDNA, one strand shown
T12 sequence: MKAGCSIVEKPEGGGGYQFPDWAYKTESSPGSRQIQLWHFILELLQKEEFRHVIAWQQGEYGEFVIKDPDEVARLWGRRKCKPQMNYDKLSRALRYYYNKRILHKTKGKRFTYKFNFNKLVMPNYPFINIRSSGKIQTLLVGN
Summary of the method: as §1

[18] = target: ETV6 (Homo sapiens, UniProt P41212 1-452); settings: protein: recombinant; tags: N-terminal GST; dsDNA, one strand shown
Chain of ETV6 (P41212 whole entry): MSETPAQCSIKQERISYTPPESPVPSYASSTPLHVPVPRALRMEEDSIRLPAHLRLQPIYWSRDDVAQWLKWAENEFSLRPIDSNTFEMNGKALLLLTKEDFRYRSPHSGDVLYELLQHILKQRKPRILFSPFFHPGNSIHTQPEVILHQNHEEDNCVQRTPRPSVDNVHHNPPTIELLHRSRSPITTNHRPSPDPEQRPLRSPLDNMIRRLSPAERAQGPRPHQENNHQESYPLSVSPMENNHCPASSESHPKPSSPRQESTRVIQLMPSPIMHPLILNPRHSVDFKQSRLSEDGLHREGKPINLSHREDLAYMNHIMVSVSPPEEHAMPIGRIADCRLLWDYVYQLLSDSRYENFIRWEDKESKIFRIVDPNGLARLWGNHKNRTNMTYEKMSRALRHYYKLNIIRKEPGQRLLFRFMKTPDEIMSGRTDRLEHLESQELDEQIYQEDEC
Summary of the method: as §1

Sequence	binding signal [1]	binding signal [2]	binding signal [3]	binding signal [4]	binding signal [5]	binding signal [6]	binding signal [7]	binding signal [8]	binding signal [9]	binding signal [10]	binding signal [11]	binding signal [12]	binding signal [13]	binding signal [14]	binding signal [15]	binding signal [16]	binding signal [17]	binding signal [18]
ATTCGT	1.12 fold enrichment (6-mer frequency, TF over GST control)	1.19 fold enrichment (6-mer frequency, TF over GST control)	1.27 fold enrichment (6-mer frequency, TF over GST control)	1.25 fold enrichment (6-mer frequency, TF over GST control)	1.24 fold enrichment (6-mer frequency, TF over GST control)	1.11 fold enrichment (6-mer frequency, TF over GST control)	1.16 fold enrichment (6-mer frequency, TF over GST control)	1.37 fold enrichment (6-mer frequency, TF over GST control)	1.28 fold enrichment (6-mer frequency, TF over GST control)	1.14 fold enrichment (6-mer frequency, TF over GST control)	1.22 fold enrichment (6-mer frequency, TF over GST control)	1.16 fold enrichment (6-mer frequency, TF over GST control)	1.26 fold enrichment (6-mer frequency, TF over GST control)	1.18 fold enrichment (6-mer frequency, TF over GST control)	1.34 fold enrichment (6-mer frequency, TF over GST control)	1.11 fold enrichment (6-mer frequency, TF over GST control)	1.28 fold enrichment (6-mer frequency, TF over GST control)	1.11 fold enrichment (6-mer frequency, TF over GST control)
GGCTCC	1.35 fold enrichment (6-mer frequency, TF over GST control)	1.37 fold enrichment (6-mer frequency, TF over GST control)	1.13 fold enrichment (6-mer frequency, TF over GST control)	1.16 fold enrichment (6-mer frequency, TF over GST control)	1.24 fold enrichment (6-mer frequency, TF over GST control)	1.29 fold enrichment (6-mer frequency, TF over GST control)	1.43 fold enrichment (6-mer frequency, TF over GST control)	1.32 fold enrichment (6-mer frequency, TF over GST control)	1.1 fold enrichment (6-mer frequency, TF over GST control)	1.24 fold enrichment (6-mer frequency, TF over GST control)	1.28 fold enrichment (6-mer frequency, TF over GST control)	1.27 fold enrichment (6-mer frequency, TF over GST control)	1.21 fold enrichment (6-mer frequency, TF over GST control)	1.48 fold enrichment (6-mer frequency, TF over GST control)	1.25 fold enrichment (6-mer frequency, TF over GST control)	1.33 fold enrichment (6-mer frequency, TF over GST control)	1.3 fold enrichment (6-mer frequency, TF over GST control)	1.25 fold enrichment (6-mer frequency, TF over GST control)
